The results in this text go back to ChEMBL document CHEMBL3988442, “University of Dundee, Small-Polar-MMV Screening Library” (2021).

For part of these data: Entries with a potency or affinity are not part of this list.

What all share (parameters): scale not given: direction of the effect not stated beside the values
In test [1] the target is Protein translocase subunit SecA (Escherichia coli (strain K12)) (UniProt P10408). Briefly: Assay to Identify E. coli SecA ATPase Inhibitors. Format: functional. To be noted: 30 µM.
Protein translocase subunit SecA (Escherichia coli (strain K12)), sequence (P10408 whole entry): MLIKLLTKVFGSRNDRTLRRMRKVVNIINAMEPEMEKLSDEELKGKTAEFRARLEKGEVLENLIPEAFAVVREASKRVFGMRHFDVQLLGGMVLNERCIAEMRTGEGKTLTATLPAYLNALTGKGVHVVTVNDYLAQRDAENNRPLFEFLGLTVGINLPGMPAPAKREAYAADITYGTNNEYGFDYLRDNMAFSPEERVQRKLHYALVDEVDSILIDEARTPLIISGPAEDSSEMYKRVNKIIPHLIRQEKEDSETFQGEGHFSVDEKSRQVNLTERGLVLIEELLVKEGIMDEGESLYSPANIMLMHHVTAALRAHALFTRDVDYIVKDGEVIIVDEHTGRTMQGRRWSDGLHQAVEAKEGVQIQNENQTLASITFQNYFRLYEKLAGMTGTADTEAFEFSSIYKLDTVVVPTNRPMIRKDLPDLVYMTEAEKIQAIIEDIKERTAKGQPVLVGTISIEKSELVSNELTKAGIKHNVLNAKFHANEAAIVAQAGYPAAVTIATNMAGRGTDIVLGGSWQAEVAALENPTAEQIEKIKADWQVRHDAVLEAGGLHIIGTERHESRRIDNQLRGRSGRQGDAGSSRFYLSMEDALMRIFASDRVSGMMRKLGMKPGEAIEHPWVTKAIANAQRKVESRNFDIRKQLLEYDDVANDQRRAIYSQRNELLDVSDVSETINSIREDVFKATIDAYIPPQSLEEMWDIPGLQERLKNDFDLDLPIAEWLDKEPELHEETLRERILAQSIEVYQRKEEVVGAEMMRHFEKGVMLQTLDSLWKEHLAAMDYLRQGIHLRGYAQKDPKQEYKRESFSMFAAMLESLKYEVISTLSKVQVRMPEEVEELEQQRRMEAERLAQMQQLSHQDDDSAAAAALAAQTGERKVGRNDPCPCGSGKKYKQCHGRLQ
Test [2] addresses T1, Ubiquitin-activating enzyme e1, putative (Leishmania donovani (strain BPK282A1)) (UniProt E9BSI1).
T1 sequence (whole entry): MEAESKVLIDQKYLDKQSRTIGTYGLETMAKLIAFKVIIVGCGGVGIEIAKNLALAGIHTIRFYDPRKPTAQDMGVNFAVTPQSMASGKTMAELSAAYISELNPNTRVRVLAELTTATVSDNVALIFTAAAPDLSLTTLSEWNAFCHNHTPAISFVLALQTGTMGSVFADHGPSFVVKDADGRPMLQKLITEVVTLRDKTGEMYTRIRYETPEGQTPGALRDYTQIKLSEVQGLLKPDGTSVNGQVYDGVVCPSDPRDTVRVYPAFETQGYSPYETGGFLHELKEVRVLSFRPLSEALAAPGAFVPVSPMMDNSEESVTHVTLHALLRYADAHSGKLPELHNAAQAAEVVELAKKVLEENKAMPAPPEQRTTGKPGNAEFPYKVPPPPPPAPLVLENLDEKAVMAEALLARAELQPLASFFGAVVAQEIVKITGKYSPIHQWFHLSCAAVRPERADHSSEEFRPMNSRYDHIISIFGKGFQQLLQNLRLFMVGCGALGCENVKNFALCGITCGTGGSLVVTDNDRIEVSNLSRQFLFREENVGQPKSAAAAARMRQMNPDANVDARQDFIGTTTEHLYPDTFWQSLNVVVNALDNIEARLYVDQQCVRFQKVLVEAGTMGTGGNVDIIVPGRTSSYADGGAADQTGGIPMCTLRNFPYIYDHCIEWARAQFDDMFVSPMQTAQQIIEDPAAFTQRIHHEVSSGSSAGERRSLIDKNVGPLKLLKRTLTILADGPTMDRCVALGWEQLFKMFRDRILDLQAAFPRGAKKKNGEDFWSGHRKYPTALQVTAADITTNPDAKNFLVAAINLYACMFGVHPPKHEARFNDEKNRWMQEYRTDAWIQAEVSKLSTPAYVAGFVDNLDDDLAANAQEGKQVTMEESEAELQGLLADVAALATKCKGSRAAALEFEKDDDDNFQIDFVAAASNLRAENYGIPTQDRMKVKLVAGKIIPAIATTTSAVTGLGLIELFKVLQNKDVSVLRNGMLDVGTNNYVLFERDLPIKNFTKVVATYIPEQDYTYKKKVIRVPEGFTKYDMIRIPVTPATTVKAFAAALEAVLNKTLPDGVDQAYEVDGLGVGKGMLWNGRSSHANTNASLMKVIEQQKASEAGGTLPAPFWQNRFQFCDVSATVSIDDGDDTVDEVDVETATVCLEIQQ
Description: Leishmania donovani Ubiquitin Activating Enzyme (LdE1). The class given is functional. To be noted: 30 µM.

For test [3], the target named is T2, Aspartate--tRNA(Asp/Asn) ligase (Mycobacterium tuberculosis (strain ATCC 25618 / H37Rv)) (UniProt P9WFW3). Further: in the data most compounds retested in dose-response had high values.
T2 sequence (whole entry): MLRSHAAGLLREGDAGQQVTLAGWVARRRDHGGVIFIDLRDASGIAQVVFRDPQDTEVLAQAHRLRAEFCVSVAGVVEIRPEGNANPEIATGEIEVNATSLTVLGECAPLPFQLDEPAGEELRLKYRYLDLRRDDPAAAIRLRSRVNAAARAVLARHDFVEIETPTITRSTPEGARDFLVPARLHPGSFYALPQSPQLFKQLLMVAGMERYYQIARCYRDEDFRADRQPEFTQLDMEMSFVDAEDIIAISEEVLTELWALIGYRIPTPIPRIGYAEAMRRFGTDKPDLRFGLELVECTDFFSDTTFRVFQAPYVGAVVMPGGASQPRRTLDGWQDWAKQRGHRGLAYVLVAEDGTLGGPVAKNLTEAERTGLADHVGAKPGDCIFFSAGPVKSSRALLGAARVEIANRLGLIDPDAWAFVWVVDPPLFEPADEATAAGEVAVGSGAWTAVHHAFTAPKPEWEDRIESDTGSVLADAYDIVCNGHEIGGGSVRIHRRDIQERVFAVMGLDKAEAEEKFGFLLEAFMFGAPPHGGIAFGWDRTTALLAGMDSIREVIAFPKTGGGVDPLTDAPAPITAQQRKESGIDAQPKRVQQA
Briefly: Assay for Asp RNA synthetase-1 from Mycobacterium tuberculosis. Format: functional. To be noted: 30 µM.

Test [4] addresses Sialic acid-binding Ig-like lectin 9 (Homo sapiens) (UniProt Q9Y336). Description: Hs-Siglec9 ALPHAscreen SOP 20170721. To be noted: 10 µM. On the technique in general: Bead proximity is the source of the signal in Alpha formats.
For another test, the system named is Trypanosoma cruzi. Description: Trypanosoma cruzi phosphomannomutase and mannose-1-phosphate guanylyltransferase assay. The class given is functional. As to conditions: 10 µM.
For test [5], the target named is T3, Arginase-2, mitochondrial (Homo sapiens) (UniProt P78540).
T3 sequence (whole entry): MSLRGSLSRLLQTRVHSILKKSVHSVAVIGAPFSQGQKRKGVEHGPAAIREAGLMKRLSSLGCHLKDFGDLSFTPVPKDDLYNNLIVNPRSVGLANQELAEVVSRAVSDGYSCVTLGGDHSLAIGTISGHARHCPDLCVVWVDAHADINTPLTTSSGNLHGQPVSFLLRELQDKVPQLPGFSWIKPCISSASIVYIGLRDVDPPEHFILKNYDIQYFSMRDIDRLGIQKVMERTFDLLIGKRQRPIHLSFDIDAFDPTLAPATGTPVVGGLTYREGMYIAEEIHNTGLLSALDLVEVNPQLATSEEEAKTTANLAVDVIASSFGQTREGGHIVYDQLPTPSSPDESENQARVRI
Briefly: in vitro enzyme assay to detect the production of urea directly proportional to the activity of Arginase II. Further: in the data most compounds retested in dose-response had high values. Format: functional. As to conditions: 33.3 µM.

For test [6], the target named is T4, Proteasome subunit beta (Trypanosoma cruzi) (UniProt O96673).
T4 sequence (whole entry): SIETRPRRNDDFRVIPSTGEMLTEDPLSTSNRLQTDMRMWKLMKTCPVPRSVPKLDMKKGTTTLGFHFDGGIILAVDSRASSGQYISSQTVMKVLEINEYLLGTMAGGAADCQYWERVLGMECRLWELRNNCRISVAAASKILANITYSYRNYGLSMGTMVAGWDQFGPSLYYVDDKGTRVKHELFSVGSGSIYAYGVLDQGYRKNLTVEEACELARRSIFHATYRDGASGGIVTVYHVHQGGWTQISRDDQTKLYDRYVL
Briefly: Trypanosoma cruzi proteasome chymotrypsin-like activity (TcProtChymo) assay. Further: in the data most compounds retested in dose-response had high values. The class given is functional. To be noted: 9.37 µM.

The next test is filed under the species Homo sapiens. Briefly: To identify inhibition of the IFN signalling (Jak-Stat) pathway via expression of an eGFP reporter gene under the control of an IFN-stimulated response element (ISRE) containing MxA promoter. As to conditions: 30 µM. The class given is functional.
Test [7] addresses Shiga toxin 2 (Escherichia coli O157:H7) (UniProt P09385+P09386). Description: E. coli 0.157:H7 Shiga Toxin SOP - stx2 screening assay. The class given is functional. To be noted: 30 µM.
Test [8] deals with T5, Tyrosyl-tRNA synthetase, putative (Trypanosoma cruzi (strain CL Brener)) (UniProt Q4DSP6).
T5 sequence (whole entry): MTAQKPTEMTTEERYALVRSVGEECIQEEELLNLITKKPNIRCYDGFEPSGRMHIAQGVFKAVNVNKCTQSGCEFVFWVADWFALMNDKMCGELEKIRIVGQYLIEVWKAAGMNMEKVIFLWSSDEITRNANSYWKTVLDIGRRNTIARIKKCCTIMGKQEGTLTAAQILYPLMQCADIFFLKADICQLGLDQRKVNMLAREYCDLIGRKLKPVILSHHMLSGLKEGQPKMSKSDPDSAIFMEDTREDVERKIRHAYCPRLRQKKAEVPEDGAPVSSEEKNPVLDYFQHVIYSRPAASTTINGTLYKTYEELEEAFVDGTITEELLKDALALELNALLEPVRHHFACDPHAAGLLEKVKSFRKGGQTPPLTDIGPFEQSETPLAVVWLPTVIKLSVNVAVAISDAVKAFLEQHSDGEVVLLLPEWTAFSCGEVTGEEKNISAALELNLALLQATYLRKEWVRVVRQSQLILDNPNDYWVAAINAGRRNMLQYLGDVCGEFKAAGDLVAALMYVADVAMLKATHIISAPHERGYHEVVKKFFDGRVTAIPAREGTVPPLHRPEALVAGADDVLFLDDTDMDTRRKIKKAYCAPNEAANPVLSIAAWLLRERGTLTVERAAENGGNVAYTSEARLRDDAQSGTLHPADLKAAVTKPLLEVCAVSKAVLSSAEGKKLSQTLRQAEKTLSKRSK
Briefly: Trypanosoma cruzi tyrosyl tRNA synthetase (TcYRS) _High Tyrosine SOP. Further: in the data most compounds retested in dose-response had high values. The class given is functional. To be noted: 30 µM.

Test [9] has as its target T5, Tyrosyl-tRNA synthetase, putative (Trypanosoma cruzi (strain CL Brener)). Briefly: Trypanosoma cruzi tyrosyl tRNA synthetase (TcYRS) SOP. The class given is functional. As to conditions: 30 µM.
The target of test [10] is Chromo domain-containing protein 1 (Saccharomyces cerevisiae (strain ATCC 204508 / S288c) (Baker's yeast)) (UniProt P32657). Briefly: ScCHD-1 Enzyme Inhibition Assay. Further: in the data most compounds retested in dose-response had high values. Format: functional. As to conditions: 30 µM.
Chromo domain-containing protein 1 (Saccharomyces cerevisiae (strain ATCC 204508 / S288c) (Baker's yeast)), sequence (P32657 whole entry, the tested form may be a part): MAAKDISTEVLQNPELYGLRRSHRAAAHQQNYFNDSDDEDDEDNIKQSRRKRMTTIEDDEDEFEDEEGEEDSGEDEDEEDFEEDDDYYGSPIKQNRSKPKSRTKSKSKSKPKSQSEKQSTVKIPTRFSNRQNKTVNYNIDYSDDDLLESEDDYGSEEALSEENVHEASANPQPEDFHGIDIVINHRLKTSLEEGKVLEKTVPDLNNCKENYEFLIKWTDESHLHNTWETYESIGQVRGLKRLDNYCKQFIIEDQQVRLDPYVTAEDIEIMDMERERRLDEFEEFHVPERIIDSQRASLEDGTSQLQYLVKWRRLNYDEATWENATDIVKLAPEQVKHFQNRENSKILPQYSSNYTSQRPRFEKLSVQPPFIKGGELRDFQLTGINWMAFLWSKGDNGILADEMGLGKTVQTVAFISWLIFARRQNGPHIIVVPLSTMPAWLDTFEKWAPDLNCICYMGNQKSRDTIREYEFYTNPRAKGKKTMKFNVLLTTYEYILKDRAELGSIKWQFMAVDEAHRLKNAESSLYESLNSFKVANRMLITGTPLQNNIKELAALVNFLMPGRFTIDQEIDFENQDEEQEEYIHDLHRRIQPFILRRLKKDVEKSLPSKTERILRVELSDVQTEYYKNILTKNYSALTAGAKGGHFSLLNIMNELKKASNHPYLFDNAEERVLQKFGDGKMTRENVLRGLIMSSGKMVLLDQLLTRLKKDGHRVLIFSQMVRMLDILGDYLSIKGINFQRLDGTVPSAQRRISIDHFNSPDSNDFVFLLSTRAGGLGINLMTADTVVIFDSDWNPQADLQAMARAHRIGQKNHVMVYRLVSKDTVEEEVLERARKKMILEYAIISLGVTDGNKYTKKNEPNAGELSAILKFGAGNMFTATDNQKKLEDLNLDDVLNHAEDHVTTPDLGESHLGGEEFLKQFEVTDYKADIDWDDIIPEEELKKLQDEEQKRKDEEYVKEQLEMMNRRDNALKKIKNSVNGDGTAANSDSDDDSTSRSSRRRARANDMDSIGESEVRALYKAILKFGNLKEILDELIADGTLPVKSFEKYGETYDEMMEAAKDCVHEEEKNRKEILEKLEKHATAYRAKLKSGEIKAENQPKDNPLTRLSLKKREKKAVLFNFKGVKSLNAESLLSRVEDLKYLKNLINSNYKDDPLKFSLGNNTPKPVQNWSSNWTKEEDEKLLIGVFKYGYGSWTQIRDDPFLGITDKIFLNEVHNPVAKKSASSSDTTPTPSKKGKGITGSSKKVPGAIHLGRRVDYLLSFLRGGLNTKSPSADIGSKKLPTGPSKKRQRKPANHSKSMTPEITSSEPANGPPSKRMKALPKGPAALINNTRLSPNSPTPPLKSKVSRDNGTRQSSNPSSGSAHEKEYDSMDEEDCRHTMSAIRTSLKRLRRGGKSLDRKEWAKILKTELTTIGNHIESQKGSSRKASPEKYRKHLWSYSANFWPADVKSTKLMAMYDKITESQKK
The target of test [11] is AMP-activated protein kinase, AMPK (Homo sapiens) (UniProt P54646+O43741+P54619+Q9UGJ0+Q9Y478+Q13131+Q9UGI9). Description: AMP-dependent Kinase enzyme assay. An in vitro enzyme assay that detects ADP turnover that is directly proportional to AMPK activity. This uses naive AMPK that is activated during the assay with MK-8722. Format: functional. As to conditions: 30 µM.

Sialic acid-binding Ig-like lectin 9 (Homo sapiens), sequence (Q9Y336 whole entry): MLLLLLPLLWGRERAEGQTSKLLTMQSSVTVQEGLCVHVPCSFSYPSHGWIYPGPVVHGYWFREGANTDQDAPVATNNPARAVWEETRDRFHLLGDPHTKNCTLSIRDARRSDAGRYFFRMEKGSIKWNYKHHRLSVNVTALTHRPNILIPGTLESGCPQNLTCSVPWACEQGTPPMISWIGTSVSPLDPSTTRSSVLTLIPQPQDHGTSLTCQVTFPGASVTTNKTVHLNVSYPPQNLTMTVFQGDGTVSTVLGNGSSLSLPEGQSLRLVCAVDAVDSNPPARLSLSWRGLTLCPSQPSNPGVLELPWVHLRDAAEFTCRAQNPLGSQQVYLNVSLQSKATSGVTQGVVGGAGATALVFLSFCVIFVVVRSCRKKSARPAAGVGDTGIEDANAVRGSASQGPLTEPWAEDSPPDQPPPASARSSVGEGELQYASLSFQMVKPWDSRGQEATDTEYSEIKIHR

For `COCCNC(=O)c1cn(C(C)(C)C)c2ncccc12`, the Percent Effect in test [1] was 107%; in test [2], 6.67%; in test [3], 2.31%; in test [4], -7.99%; in the test with Trypanosoma cruzi, 0.197%; in test [5], 6.2%. Moreover, the Percent Effect was 11% in test [6]; 3.2% in the test listed under Homo sapiens; 4% in test [7]; 0% in test [8]; 10% in [9]; -17.6% in test [10].
Take `CC(=O)N1CCN(Cc2ccccn2)CC2(CC(=O)N(C)C2)C1` (stereo not given): the Percent Effect is -0.0517% in test [1]; -29.9% in [2]; -4.78% in test [3]; 4% in [4]; 0.938% in the test on Trypanosoma cruzi; -1.37% in test [5]. Besides, the Percent Effect was 3.35% in test [6]; -20.2% in the test listed under Homo sapiens; 2.99% in test [7]; 6.76% in test [8]; 7.5% in test [9]; -1.54% in test [10].
Take `CCN1CCC2(CCC1=O)CN(c1ccnc(SC)n1)CCN2C` (stereo not given): the Percent Effect is -7.58% in [1]; 5.33% in test [2]; -3.27% in test [3]; 2.15% in test [11]; 13% in test [4]; -0.682% in the test on Trypanosoma cruzi. Moreover, the Percent Effect in [5] was 6.25%; in test [6], 11.2%; in the test filed under Homo sapiens, 7.14%; in test [8], 3.83%; in [9], 8.64%; in test [10] it was -7.61%.
On to `Cc1cccc(CN2C(=O)C[C@H]3[C@@H]2CCN3CC2CC2)n1`, for which the Percent Effect in test [1] was -1.8%; in test [2], -22.1%; in test [3], 3.32%; in test [4], 2.35%; with Trypanosoma cruzi, 0.563%; in [5], 1.83%. In addition, the Percent Effect in test [6] is 12.3%; in the test filed under Homo sapiens it was -5.79%; in [7] it was 4.71%; in test [8], 12.6%; in test [9], 12.5%; in [10], -5.44%.
On to `COc1ccc(C)cc1CC(=O)N1CCN(CC(C)O)CC1` (stereo not given), for which the Percent Effect in test [1] was -3.62%; in [2] it was 15.6%; in [3], 3.12%; in [4] it was 6.85%; with Trypanosoma cruzi, 5.6%; in [5], -5.53%. Moreover, the Percent Effect in test [6] was 8.07%; in the test filed under Homo sapiens, 0.0446%; in test [7] it was -20.5%; in test [8] it was 4.9%; in test [9], 18.8%; in test [10], -7.21%.
